Values joined by “and” are separate entries in the source; they are usually repeats but may differ in a detail not shown here. Equal entries are not always repeated. Inconclusive results are not listed. Entries that show only a call come without a potency. Active and inactive are the calls of the source. Calls come from the whole dose curve; as a rule, active = well fitted inhibition curve with a large enough effect in the repeat runs; inconclusive = weak or mixed curves, or effect the other way; inactive = no such curve, though single readings can be large or run the other way.

Data on 40 compounds can be found in PubChem BioAssay (Tox21).
Potency is the fitted concentration of half-maximal effect.

In the test the target is Nuclear receptor ROR-gamma (Homo sapiens) (UniProt P51449). Kind of test: qHTS assay to identify small molecule antagonists of the retinoid-related orphan receptor gamma (ROR-gamma) signaling pathway (AID 1159521; note: nearly all actives have a fitted effect of over 50% in size). The settings on record: Tet-on RORgamma CHO cells, RORE-luciferase, 16 h; series mostly up to 92.4 µM. The source says:
U.S. Tox21 Program National Center for Advancing Translational Sciences [NCATS] NIH Chemical Genomics Center [NCGC] U.S. Environmental Protection Agency [EPA] National Institutes of Environmental Health Sciences [NIEHS] National Toxicology Program [NTP] U.S. Food and Drug Administration [FDA] Tox21 Assay Overview: Nuclear steroid hormone receptors are involved in many biological processes including inflammatory responses, cell proliferation, and apoptosis. Environmental factors or compounds disrupting these nuclear receptor pathways and gene expression may promote susceptibility to immunotoxicants and autoimmune diseases. One important group of these expression factors are the retinoid-related orphan receptors. To assess compounds that may interfere with the retinoid-related orphan receptor gamma (ROR-gamma) transcription factor, a cell-based luciferase assay was used. The CHO cell-based assay utilizes a TET-inducible ROR expression factor and ROR response element-LUC reporter gene. Reporter gene activity was induced using Doxycycline Hyclate and measured after 16 hr incubation. Tet-on ROR gamma CHO cells were used to screen against the Tox21 10K compound library for ROR gamma antagonists by quantification of decreased reporter gene activity in terms of decreased luminescence.
Tox21 Assay Protocol Summary: Tet-on ROR gamma CHO cells were dispensed at 1,000 cells in 4 uL of culture medium per well into white wall/solid bottom 1536-well plates using a Multidrop Combi (Thermo Scientific, Waltham, MA) dispenser. Following incubation at 37 C and 5% CO2 for 4 hr, 23 nL of compounds dissolved in DMSO, positive controls or DMSO only were transferred by a Pintool station (Kalypsys, San Diego, CA) and after 2 hr incubation at 37 C, one ul of 1 uM (final concentration) of Doxycycline Hyclate was added to all the wells by using a Flying Reagent Dispenser (FRD) (Aurora Discovery, San Diego, CA). After 16 hr incubation at 37 C and 5% CO2, 5 uL of ONE-Glo reagent (Promega Corporation, Madison, WI) was added to each assay plate using FRD. After 30 min incubation at room temperature, luminescence was quantified on a ViewLux plate reader (Perkin Elmer, Waltham, MA).
On the technique in general: Quantitative high-throughput screening tests each substance at several concentrations.
Take `O=S1(=O)OCC2C(CO1)C1(Cl)C(Cl)=C(Cl)C2(Cl)C1(Cl)Cl` (stereo not given): the Potency is 19.3 µM (active). Turning to `O=C(N[C@@H]1N=C(c2ccccc2F)c2cccc3c2N(CC3)C1=O)c1cc2ccccc2[nH]1`, the Potency entry was “inactive”. In the case of `Clc1cc(Cl)c(-c2cc(Cl)c(Cl)cc2Cl)cc1Cl` it was “inactive”. For `CCC[CH2][Sn]([CH2]CCC)([CH2]CCC)[CH2]CCC`, the Potency is 6.11 µM (active). Take `Brc1ccc(Oc2ccc(Br)cc2Br)c(Br)c1`: the Potency entry is “inactive”.

For `N#Cc1c[nH]cc1-c1cccc2c1OC(F)(F)O2`, the Potency was 17.2 µM (active). Turning to `C=CC(=O)[O][Sn]([CH2]CCC)([CH2]CCC)[CH2]CCC`, the Potency is 0.611 µM (active). `CCN1CCC2(CC1)COc1cc3c(cc12)N(C(=O)c1ccc(-c2ccc(-c4nnc(C)o4)cc2C)cc1)CC3`: the Potency was 2 µM (active). For `CO/N=C(\C(=O)OC)c1ccccc1CO/N=C(\C)c1cccc(C(F)(F)F)c1`, the Potency is 0.77 µM (active).

For the compound `CC(C)C(Nc1ccc(C(F)(F)F)cc1Cl)C(=O)OC(C#N)c1cccc(Oc2ccccc2)c1` (stereo not given), the Potency result was “inactive”. As to `N#Cc1c2ccccc2cc2ccccc12`, the Potency result is “inactive”. Consider `COc1nc(C)nc(NC(=O)NS(=O)(=O)c2ccccc2Cl)n1`, for which the Potency entry is “inactive”. For the compound `O.O.O.O=C([O-])[C@H]([O-])[C@@H]([O-])C(=O)[O-].O=C([O-])[C@H]([O-])[C@@H]([O-])C(=O)[O-].[K+].[K+].[Sb+3].[Sb+3]`, the Potency is 1.94 µM (active). For the compound `ClC1=C(Cl)[C@]2(Cl)[C@H]3[C@H]([C@@H]4C=C[C@H]3C4)[C@@]1(Cl)C2(Cl)Cl`, the Potency was 54.4 µM (active).

Turning to `CO/N=C(/C1=NOCCO1)c1ccccc1Oc1ncnc(Oc2ccccc2Cl)c1F`, the Potency is 0.968 µM (active). In the case of `Cc1ccc(C)c2ccccc12` it was “inactive”; in that of `CC(C)[C@@H](Nc1ccc(C(F)(F)F)cc1Cl)C(=O)OC(C#N)c1cccc(Oc2ccccc2)c1` (stereo not given in full), “inactive”; in that of `CCCCCON=O`, “inactive”.

On to `CCCCC/C=C\C/C=C\C/C=C\C/C=C\CCCC(=O)NCC(=O)O`, for which the Potency entry was “inactive”. Consider `CC(C)C(Br)C(=O)NC(N)=O` (stereo not given), for which the Potency entry was “inactive”. Consider `CN(C)C(=S)SSC(=S)N(C)C`, for which the Potency is 85.1 nM (active) and 344 nM (active) and 266 nM (active).

As for `CCOP(=S)(OCC)Oc1cc(C)nc(N(CC)CC)n1`, the Potency result was “inactive”.

For the compound `Cc1ccccc1OP(=O)(Oc1ccccc1C)Oc1ccccc1C`, the Potency is 54.7 µM (active).

Regarding `O=C1C2(Cl)C3(Cl)C4(Cl)C(Cl)(Cl)C5(Cl)C3(Cl)C1(Cl)C5(Cl)C24Cl` (stereo not given), the Potency was 12 µM (active) and 29.3 µM (active). Consider `Cc1ccc([N+](=O)[O-])[c]2c1[O][Hg]2`, for which the Potency is 0.376 µM (active). With `COc1cnc(OC)n2nc(NS(=O)(=O)c3c(OCC(F)F)cccc3C(F)(F)F)nc12`, the Potency result is “inactive”. `CCCCC(CC)COC(=O)OOC(C)(C)C` (stereo not given): the Potency result is “inactive”.

Take `O=[N+]([O-])c1ccccc1-c1ccccc1`: the Potency entry was “inactive”. As for `c1ccc(N=NNc2ccccc2)cc1`, the Potency entry was “inactive”. Turning to `CCOC(=O)CCN(SN(C)C(=O)Oc1cccc2c1OC(C)(C)C2)C(C)C`, the Potency is 30.6 µM (active). For `Nc1nc(N)nc(Cl)n1`, the Potency entry was “inactive”. In the case of `S=C=Nc1ccccc1` it was “inactive”. Then `CCOP(=O)(Sc1ccccc1)Sc1ccccc1`, with “inactive”. Then `COCCC#N`, with “inactive”; and `O=C(NC(=O)c1c(F)cccc1F)Nc1ccc(Oc2ccc(C(F)(F)F)cc2Cl)cc1F`, with 24.3 µM (active); and `CC[C@H](C)[C@H]1O[C@]2(C=C[C@@H]1C)C[C@@H]1C[C@@H](C/C=C(\C)[C@@H](O[C@H]3C[C@H](OC)[C@@H](O[C@H]4C[C@H](OC)[C@@H](NC)[C@H](C)O4)[C@H](C)O3)[C@@H](C)/C=C/C=C3\CO[C@@H]4[C@H](O)C(C)=C[C@@H](C(=O)O1)[C@]34O)O2`, with 3.86 µM (active). With `Oc1ccc(Cl)c(Cl)c1`, the Potency is 17 µM (active).

Regarding `C=Cc1cccc(CCl)c1`, the Potency result is “inactive”. Consider `C=CC(=C)C`, for which the Potency result is “inactive”.

Take `COc1ccc2c3c1O[C@H]1[C@H](O)CC[C@H]4[C@@H](C2)N(C)CC[C@@]341`: the Potency result was “inactive”.
